The nature of test [1]: AP1 Signaling Pathway (AID 357; active = well fitted curve in either direction with a large enough effect, not every such curve was filed as active; note: % is set by controls: 0 for no effect and ±100 for the full control effect). The note with it: ME-180 AP-1-bla reporter, EGF-induced, beta-lactamase ratio, 5 h; at 7.69 µM (top of the series) unless noted. A digest of the protocol:
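AP-1-bla ME-180 cells with beta-lactamase reporter under AP-1 response element, stimulated with EC50 EGF; compounds titrated, 5 hours at 37 degrees Celsius. CCF4 read at 460/530 nm ratio; positive and negative modulators judged by AC50.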

Test [2] addresses Cytochrome P450 1A2 (Homo sapiens) (UniProt P05177). Nature of the test: p450-cyp1a2 (AID 410; calls by dose curve; note: potency is the fitted concentration of half-maximal effect;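 for activity change, negative = inhibition: -100% = full effect of reference inhibitor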). A digest of the protocol: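 O-Demethylation of luciferin 6' methyl ether by human CYP1A2 is monitored as luciferase luminescence. Substrate sits at Km (100uM); enzyme is 20nM. Values are scaled to 57 uM furafylline as maximal inhibition.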
A short description of test [3]: NFAT Signaling Pathway (AID 444; active = well fitted curve in either direction with a large enough effect, not every such curve was filed as active;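 note: carbachol stimulus at about its EC50 of 1 µM final; % is set by controls: 0 for no effect and ±100 for the full control effect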). The note with it: Jurkat NFAT-bla M1, carbachol, beta-lactamase ratio, 5 h; at 7.69 µM (top of the series) unless noted. A digest of the protocol: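 Jurkat cells with NFAT-driven β-lactamase reporter and co-expressed M1 receptor, stimulated with carbachol (final 1 uM, ~EC50), compound titration, 5 h at 37 °C. CCF4 loaded 1 h at RT; 460/530 nm ratio gave %activity and AC50.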

The target of test [4] is Glucocorticoid receptor (Homo sapiens) (UniProt P04150). Nature of the test: GR-GFP Redistribution (AID 450;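 active = compounds whose dose series gives a full or clear partial fitted curve of increased nuclear translocation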; note: potency is the fitted concentration of half-maximal effect). As to conditions: U2OS GR-GFP nuclear translocation, laser cytometry, 2 h.
Glucocorticoid receptor (Homo sapiens), sequence (P04150 whole entry, looked up, the tested form may be a part): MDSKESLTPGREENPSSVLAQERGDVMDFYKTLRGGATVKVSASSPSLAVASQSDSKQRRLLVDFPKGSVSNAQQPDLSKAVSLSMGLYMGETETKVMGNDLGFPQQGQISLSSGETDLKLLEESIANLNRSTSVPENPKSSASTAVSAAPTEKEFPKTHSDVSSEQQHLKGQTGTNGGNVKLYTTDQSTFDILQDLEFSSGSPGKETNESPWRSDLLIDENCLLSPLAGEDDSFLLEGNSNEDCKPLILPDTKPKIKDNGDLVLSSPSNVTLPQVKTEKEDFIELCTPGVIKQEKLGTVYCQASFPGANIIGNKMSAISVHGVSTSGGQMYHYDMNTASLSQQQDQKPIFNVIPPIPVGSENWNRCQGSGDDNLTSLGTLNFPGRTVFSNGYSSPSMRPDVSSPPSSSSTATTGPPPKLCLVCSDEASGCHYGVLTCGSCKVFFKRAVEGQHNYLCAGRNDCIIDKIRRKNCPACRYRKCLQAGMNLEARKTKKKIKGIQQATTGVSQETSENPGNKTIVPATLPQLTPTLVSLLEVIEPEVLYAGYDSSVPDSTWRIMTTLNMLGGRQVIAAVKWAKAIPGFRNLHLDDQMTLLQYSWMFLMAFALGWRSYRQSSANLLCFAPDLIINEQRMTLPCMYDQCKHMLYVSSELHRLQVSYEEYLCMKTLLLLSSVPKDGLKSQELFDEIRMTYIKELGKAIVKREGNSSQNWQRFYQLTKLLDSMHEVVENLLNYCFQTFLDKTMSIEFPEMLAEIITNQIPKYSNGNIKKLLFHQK
The target is the same in test [5]. Put plainly: GR-EFC Redistribution (AID 451; calls by dose curve; note: potency is the fitted concentration of half-maximal effect). The note with it: CHO-K1 GR-EFC translocation, beta-gal luminescence, 2 h. A digest of the protocol: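 CHO-K1 cells expressing nuclear EA and GR-ED fragments of b-gal; compounds titrated up to 46 uM final, 2 h at 37 C. GR nuclear translocation read as complemented b-gal luminescence after 1 h RT detection.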
Test [6] addresses Mitogen-activated protein kinase 10 (Mus musculus) (UniProt Q61831). Put plainly: JNK3 AlphaScreen Assay (AID 530; active = well fitted curve in either direction with a large enough effect, not every such curve was filed as active;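 note: kinase came from lysate of stimulated human HepG2 cells; signal reports phosphorylation of biotinylated GST-cJun 1-79 at Ser73 with 10 µM ATP; % is set by controls: 0 for no effect and ±100 for the full control effect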). A digest of the protocol:
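Activity was read by AlphaScreen after JNK3-containing HepG2 lysate (cytokine pre-activated) phosphorylated biotinylated GST-cJun with 10 uM ATP at room temperature. Phospho-Ser73 cJun antibody with Protein-A acceptor beads provided detection.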
For orientation: Alpha assays give light when donor and acceptor beads are brought close together.

Test [7] concerns the target 3',5'-cyclic-AMP phosphodiesterase 4B (Homo sapiens) (UniProt Q07343). Put plainly: qHTS Assay for Inhibitors of PDE-IV (AID 607; active = well fitted activation curve with a large enough effect in the main read-out, with a control signal flat, not every such curve was filed as active; note: % of control where 0% means no effect). A digest of the protocol: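 The readout is membrane depolarisation from a cAMP-sensing CNG channel, detected with a potential dye at ex 535/em 590. Cells were HEK293-derived (endogenous PDE-IV) at 1000 cells/well, titrated up to 22.9 uM final.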
(qHTS replaces the single test concentration by a dilution series.)

Test [8] concerns the target Guanine nucleotide-binding protein G(i) subunit alpha-1 (Homo sapiens) (UniProt P63096). Nature of the test: qHTS Assay for Inhibitors of RGS12 GoLoco Motif Activity (Green Fluorophore) (AID 879).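 Note: 0% = labeled peptide with Gαi1 and full inhibition = labeled peptide alone without protein; negative values mean loss of peptide binding seen as reduced polarization.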 A digest of the protocol: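 A drop in FITC polarization marked displacement of the FITC-tagged RGS12 GoLoco peptide (10 nM) from Gαi1 (50 nM). Compounds were incubated 10 min at room temperature in Tris pH 7.5 buffer containing 150 mM NaCl, 0.1 mM GDP and 0.05% NP40; unlabeled peptide titration served as control.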

In test [9] the target is Cytochrome P450 2D6 (Homo sapiens) (UniProt P10635). Put plainly: qHTS Assay for Inhibitors and Substrates of Cytochrome P450 2D6 (AID 891).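 Note: luciferin methyl ether substrate demethylated by CYP2D6 with NADPH regeneration; % is set by controls: 0 for no effect and ±100 for the full control effect; nearly all actives have a fitted effect of over 60% in size.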 A digest of the protocol:
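Luminescent read-out of luciferin formed by 5 nM human CYP2D6 demethylating 30 uM Luciferin-ME EGE (Km level) over 60 min at room temperature after NADPH regeneration addition. Data normalized to full inhibition by 1.43 uM quinidine.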

Test [10] is described as follows: qHTS Assay for Identification of Small Molecule Agonists for Thrombopoietin (TPO) Signaling Pathway (AID 917). Note: % is set by controls: 0 for no effect and ±100 for the full control effect. A digest of the protocol: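 Quantitative HTS for pathway activators: compounds were pin-transferred onto IL-3-starved Ba/F3 cells expressing human TPO receptor, TPO was added at its EC50 (26 pM final), and after 24 hrs at 37 C reporter luciferase was measured.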

For test [11], the target named is Muscarinic acetylcholine receptor M1 (Rattus norvegicus) (UniProt P08482). Put plainly: qHTS Assay for Antagonists of Acetylcholine Muscarinic M1 Receptor: Measurement of IP-One Response (AID 944). Note: nearly all actives have a fitted effect of over 75% in size. A digest of the protocol: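 Antagonist mode with rat M1 receptor transfected into CHO cells. Compound is added first for 10 min, carbachol at its EC80 follows for 30 min, and lysis reagents then allow TR-FRET detection of accumulated IP1.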
Muscarinic acetylcholine receptor M1 (Rattus norvegicus), sequence (P08482 whole entry, looked up): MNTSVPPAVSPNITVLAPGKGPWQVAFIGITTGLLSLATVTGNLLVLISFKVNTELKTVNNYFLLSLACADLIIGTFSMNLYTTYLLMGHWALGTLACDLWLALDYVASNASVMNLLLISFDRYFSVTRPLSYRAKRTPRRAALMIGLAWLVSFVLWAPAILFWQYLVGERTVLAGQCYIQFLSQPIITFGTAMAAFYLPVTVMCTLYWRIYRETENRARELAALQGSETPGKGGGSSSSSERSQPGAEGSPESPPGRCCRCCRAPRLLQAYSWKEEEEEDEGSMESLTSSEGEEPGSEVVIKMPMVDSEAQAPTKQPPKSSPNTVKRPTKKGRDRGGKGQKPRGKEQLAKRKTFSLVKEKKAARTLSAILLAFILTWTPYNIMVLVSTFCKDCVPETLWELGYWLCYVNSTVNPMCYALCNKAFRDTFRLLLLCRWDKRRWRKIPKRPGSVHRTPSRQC

Test [12] addresses Pyruvate kinase (Leishmania mexicana) (UniProt Q27686). Nature of the test: qHTS Validation Assay for Inhibitors of Leishmania Mexicana Pyruvate Kinase (AID 945).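 Note: 0% = DMSO only neutral control wells.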 A digest of the protocol:
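Eight-point qHTS titrations in triplicate, data normalized to DMSO neutral control. Reaction: 0.2 nM LmPYK E451W mutant, 0.5 mM PEP, 0.1 mM ADP, 7 mM MgCl2, pH 7.2, one hour at room temperature; luminescent ATP detection.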

Test [13] has as its target Pyruvate kinase PKM (Homo sapiens) (UniProt P14618). Put plainly: qHTS Assay for Activators of Human Muscle Pyruvate Kinase (AID 954; active = well fitted curve in the direction sought with a large enough effect, not every such curve was filed as active;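 note: 0% = uninhibited enzyme and -100% = no enzyme or full thiadiazolimine inhibition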). A digest of the protocol: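 PKM2, human, >95% pure, 0.1 nM; PEP 0.5 mM (Km), ADP 0.1 mM; 50 mM imidazole pH 7.2, 50 mM KCl, 0.01% Tween 20, 0.05% BSA; 1 h RT; luciferase luminescence readout.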
Test [14] has as its target Alpha-galactosidase A (Homo sapiens) (UniProt P06280). Nature of the test: Counterscreen for Glucocerebrosidase Inhibitors: qHTS Assay for Human alpha-Galactosidase at pH 4.5 (AID 992). Note: 0% is about no effect. A digest of the protocol:
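Fluorogenic 4-MU alpha-D-galactoside (80 uM) hydrolysis, 2 nM enzyme, pH 4.5 citrate buffer + 0.005% Tween-20; 20 min RT; NaOH/glycine pH 10 stop; Ex365/Em440. Compounds titrated 0.7 nM–77 uM; Hill-equation AC50.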
On the technique in general: A counterscreen serves to expose hits that act by an unwanted route or on another target.

The target of test [15] is alpha-glucosidase (Oryza sativa, rice) (UniProt Q653V4). Put plainly: Counterscreen for Glucocerebrosidase Inhibitors: qHTS Assay for Rice alpha-Glucosidase at pH 5.0 (AID 997).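 Note: 0% = full activity with enzyme and -100% = basal without enzyme.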 A digest of the protocol: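 Endpoint fluorogenic assay at pH 5.0: compounds (0.7 nM to 77 uM) titrated against 4 nM rice enzyme and 400 uM 4-MU-alpha-glucoside for 20 min at room temperature; NaOH/glycine stop, read ex 365/em 440 nm, Hill-fitted AC50.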

The nature of test [16]: qHTS Assay for Identification of Small Molecule Antagonists for NFkB Signaling Pathway (AID 895; active = well fitted inhibition curve with a large enough effect in the signal ratio, with a control signal flat, not every such curve was filed as active; the % refers to the signal ratio; note: % is set by controls: 0 for no effect and ±100 for the full control effect). A digest of the protocol: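 ME-180 NFkB-bla cells (beta-lactamase under NFkB response element), plated overnight, treated with compound then 10 pM TNF alpha (about EC50) for 5 hrs at 37 C. LiveBLAzer FRET read at 460/530 nm emission, 405 nm excitation.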
Test [17] in a line: Stat Signaling Pathway (AID 446; active = well fitted curve in either direction with a large enough effect, not every such curve was filed as active). The note with it: ME-180 (cervical carcinoma) SIE beta-lactamase reporter, IL-6 stimulated, 5 h; at 7.69 µM (top of the series) unless noted. A digest of the protocol:
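Emission at 460 and 530 nm (excitation 405 nm) reports SIE-controlled beta-lactamase in ME-180 cells. Cells received compound with 40 pM IL-6 for 5 hrs at 37 C; data scaled between 300 pM IL-6 and 125 nM JAK-inhibitor controls.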

In test [18] the target is Cytochrome P450 2C9 (Homo sapiens) (UniProt P11712). Put plainly: qHTS Assay for Inhibitors and Substrates of Cytochrome P450 2C9 (AID 883). Note: % is set by controls: 0 for no effect and ±100 for the full control effect; nearly all actives have a fitted effect of over 60% in size. A digest of the protocol: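 Signal: luciferase luminescence reporting luciferin produced by CYP2C9. Conditions: 10nM enzyme, Luciferin-H 100uM at KM, 25mM KPO4, 37C, 60 min NADPH-driven reaction. Reference: 57uM sulphaphenazole as 100% inhibition.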

The target of test [19] is Cytochrome P450 2C19 (Homo sapiens) (UniProt P33261). Nature of the test: qHTS Assay for Inhibitors and Substrates of Cytochrome P450 2C19 (AID 899). Note: % is set by controls: 0 for no effect and ±100 for the full control effect; nearly all actives have a fitted effect of over 60% in size. A digest of the protocol: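 Signal comes from luciferase acting on luciferin released by CYP2C19-mediated hydroxylation of Luciferin-H EGE, 10uM (KM). Assay mix: 5nM enzyme, 50mM KPO4; 60 min at 37C with NADPH regeneration. Data normalized against 57uM ketoconazole.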
Cytochrome P450 2C19 (Homo sapiens), sequence (P33261 whole entry, looked up): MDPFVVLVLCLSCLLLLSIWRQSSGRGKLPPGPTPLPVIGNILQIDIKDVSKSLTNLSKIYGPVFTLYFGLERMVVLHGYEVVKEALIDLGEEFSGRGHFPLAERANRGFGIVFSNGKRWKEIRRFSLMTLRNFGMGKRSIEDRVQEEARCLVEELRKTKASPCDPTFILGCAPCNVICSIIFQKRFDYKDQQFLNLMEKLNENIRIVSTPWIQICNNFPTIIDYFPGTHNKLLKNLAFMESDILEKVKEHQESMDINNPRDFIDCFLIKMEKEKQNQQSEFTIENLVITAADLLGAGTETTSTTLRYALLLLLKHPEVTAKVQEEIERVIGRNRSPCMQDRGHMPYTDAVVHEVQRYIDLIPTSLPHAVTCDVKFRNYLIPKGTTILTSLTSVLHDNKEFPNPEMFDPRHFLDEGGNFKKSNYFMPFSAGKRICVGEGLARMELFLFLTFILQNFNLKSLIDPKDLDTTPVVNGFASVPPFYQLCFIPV

Values joined by “and” are separate entries in the source; they are usually repeats but may differ in a detail not shown here. Equal values may be shown once. A number with no mark means an inactive call. Results filed as inconclusive are left out. Active and inactive are the calls of the source. Unless noted, calls come from the whole dose curve; as a rule, active = well fitted curve in the direction sought with a large enough effect; inconclusive = small, poorly fitted or top-dose-only effect, or another doubt; inactive = no such curve, though single readings can be large; an effect the other way counts as inactive or inconclusive. Bounds are passed on as bounds.

Cytochrome P450 1A2 (Homo sapiens), sequence (P05177 whole entry, looked up): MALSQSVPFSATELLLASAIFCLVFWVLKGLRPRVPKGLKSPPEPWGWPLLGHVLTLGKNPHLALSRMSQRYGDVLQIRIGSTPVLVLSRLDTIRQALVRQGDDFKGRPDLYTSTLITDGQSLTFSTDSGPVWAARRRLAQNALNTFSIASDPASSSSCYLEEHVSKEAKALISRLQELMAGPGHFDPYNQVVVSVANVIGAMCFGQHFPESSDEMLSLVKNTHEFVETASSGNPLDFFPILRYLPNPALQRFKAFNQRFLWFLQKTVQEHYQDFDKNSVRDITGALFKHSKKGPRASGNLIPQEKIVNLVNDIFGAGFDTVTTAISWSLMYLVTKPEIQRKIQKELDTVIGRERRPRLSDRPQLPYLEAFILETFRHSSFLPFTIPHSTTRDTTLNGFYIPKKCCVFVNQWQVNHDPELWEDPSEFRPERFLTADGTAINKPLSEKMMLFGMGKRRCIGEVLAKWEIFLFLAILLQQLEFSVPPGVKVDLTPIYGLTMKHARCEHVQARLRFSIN
Pyruvate kinase (Leishmania mexicana), sequence (Q27686 2-499 E452W): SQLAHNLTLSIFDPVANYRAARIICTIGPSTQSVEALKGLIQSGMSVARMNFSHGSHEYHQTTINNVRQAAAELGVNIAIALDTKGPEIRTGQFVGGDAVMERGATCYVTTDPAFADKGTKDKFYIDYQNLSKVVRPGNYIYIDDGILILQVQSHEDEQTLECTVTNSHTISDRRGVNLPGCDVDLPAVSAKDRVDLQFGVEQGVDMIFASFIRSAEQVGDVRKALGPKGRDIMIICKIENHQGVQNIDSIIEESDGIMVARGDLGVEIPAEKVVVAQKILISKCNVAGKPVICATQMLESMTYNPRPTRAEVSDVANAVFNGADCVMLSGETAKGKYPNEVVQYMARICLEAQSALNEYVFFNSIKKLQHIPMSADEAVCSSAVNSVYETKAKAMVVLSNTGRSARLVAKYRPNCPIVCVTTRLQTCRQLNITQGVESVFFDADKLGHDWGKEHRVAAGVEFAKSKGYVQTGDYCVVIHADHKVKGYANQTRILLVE
Guanine nucleotide-binding protein G(i) subunit alpha-1 (Homo sapiens), sequence (P63096 whole entry, looked up): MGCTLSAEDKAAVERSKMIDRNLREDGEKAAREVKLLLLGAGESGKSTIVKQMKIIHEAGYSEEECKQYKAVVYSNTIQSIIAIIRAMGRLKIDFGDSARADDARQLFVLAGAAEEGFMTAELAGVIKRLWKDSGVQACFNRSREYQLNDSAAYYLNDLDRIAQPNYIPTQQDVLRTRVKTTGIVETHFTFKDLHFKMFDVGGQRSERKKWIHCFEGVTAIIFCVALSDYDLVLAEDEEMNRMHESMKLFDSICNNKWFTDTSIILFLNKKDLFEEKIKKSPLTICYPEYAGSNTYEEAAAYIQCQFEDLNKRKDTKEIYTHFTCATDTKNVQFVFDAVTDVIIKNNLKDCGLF
Pyruvate kinase PKM (Homo sapiens), sequence (P14618 whole entry, looked up): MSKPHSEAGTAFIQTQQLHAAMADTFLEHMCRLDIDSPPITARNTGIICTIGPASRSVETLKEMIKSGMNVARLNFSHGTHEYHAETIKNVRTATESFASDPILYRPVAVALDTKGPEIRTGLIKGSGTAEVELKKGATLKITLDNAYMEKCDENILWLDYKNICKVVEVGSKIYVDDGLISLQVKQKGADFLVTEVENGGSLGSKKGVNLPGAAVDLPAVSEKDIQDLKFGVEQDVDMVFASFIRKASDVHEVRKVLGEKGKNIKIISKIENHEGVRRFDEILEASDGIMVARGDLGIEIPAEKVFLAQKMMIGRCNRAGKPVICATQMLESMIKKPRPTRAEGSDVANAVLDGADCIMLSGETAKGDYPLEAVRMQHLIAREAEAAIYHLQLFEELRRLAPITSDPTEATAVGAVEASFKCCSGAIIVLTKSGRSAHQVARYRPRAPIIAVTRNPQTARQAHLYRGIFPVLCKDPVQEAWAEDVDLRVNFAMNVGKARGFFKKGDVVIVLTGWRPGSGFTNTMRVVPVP
3',5'-cyclic-AMP phosphodiesterase 4B (Homo sapiens), sequence (Q07343 whole entry, looked up): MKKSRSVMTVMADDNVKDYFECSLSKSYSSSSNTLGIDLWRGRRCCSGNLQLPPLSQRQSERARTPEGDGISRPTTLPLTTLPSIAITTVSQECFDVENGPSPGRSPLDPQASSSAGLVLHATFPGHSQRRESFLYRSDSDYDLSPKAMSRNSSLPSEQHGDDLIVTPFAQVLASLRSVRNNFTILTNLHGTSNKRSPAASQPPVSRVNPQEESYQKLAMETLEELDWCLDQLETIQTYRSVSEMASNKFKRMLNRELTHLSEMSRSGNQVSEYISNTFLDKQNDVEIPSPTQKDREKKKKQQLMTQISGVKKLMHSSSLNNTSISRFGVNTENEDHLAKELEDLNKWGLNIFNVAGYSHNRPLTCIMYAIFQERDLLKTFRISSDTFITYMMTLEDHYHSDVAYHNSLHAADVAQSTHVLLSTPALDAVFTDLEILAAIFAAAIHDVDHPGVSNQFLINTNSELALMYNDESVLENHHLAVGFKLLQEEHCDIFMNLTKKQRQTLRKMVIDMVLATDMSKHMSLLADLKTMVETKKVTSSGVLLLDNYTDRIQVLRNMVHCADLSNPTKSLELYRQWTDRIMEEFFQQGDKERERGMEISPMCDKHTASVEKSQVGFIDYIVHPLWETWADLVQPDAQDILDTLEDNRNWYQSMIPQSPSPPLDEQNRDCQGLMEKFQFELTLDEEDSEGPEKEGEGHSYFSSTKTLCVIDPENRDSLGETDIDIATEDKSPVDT
Alpha-galactosidase A (Homo sapiens), sequence (P06280 whole entry, looked up): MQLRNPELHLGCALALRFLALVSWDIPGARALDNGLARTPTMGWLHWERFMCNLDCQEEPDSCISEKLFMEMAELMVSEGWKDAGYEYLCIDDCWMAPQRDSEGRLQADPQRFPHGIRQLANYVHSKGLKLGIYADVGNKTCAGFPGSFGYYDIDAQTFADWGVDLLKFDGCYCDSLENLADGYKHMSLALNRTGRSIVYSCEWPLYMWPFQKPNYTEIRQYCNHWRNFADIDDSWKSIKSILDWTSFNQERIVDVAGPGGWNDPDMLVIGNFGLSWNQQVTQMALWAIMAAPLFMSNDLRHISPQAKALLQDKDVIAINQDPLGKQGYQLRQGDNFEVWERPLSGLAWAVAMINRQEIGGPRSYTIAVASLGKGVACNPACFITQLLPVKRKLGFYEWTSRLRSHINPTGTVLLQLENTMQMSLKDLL

Turning to `CCCC[S@@](=N)(=O)CC[C@@H](N)C(=O)O`, the activity change, negative = inhibition in [1] is 3.63% [at 38 µM] and -2.23% [at 38 µM]; in [3] it was -1.5% [at 38 µM] and 5.43% [at 38 µM]. The Potency result in test [2], in [6], in test [7], in [9], in test [11] and in test [15] was “inactive” each time. For the same molecule, the Potency in test [4] and in test [5] was more than 46 µM throughout. The molecule was called inactive in test [8], in [10], in [12], in test [13] and in test [14].

As to `COc1cc2nc(N3CCN(C(=O)OCc4ccccc4)[C@H](C(=O)NC(C)(C)C)C3)nc(N)c2cc1OC`, the results for the activity change, negative = inhibition in test [1] and in [3] were -7.79% [at 38 µM] and 3.46% [at 38 µM], respectively. Besides, the Potency entry in test [2], in [6], in test [7], in test [16], in [11] and in test [15] was “inactive” each time. The Potency in test [4] and in [5] was more than 46 µM in each case. Also, the molecule was called inactive in test [8], in test [12], in test [13] and in [14].

`CC[C@@H]1CN2CCc3cc(OC)c(OC)cc3[C@H]2C[C@@H]1C[C@H]1NCCc2cc(OC)c(OC)cc21`: the activity change, negative = inhibition is -115% [at 17.2 µM] (active) in test [1] and -120% [at 17.2 µM] (active) in test [3]. Besides, the Potency entry in test [2], in [18] and in [9] was “inactive” throughout. The activity, negative = inhibition in test [17] was -94.8% [at 17.2 µM] (active). Besides, the Potency in [4] is > 20.6 µM and > 46 µM; in test [5], > 20.6 µM and > 46 µM.

With `Cc1cn([C@H]2C=C[C@H](CO)O2)c(=O)[nH]c1=O`, the activity change, negative = inhibition in [1] was 11.1% [at 38 µM]; in test [3], 4.45% [at 38 µM]. The Potency result in [2], in [7], in test [18], in [9] and in test [19] was “inactive” each time. Moreover, the activity, negative = inhibition in [17] is 23.6% [at 38 µM].

On to `COC(=O)[C@@H]1[C@H]2C[C@H]3c4[nH]c5cc(OC)ccc5c4CCN3C[C@@H]2C[C@@H](OC(=O)c2cc(OC)c(OC)c(OC)c2)[C@@H]1OC`, for which the activity change, negative = inhibition in [1] was -23.7% [at 38 µM]; in [3], 3.19% [at 38 µM]. The values for the Potency in test [2], in [4] and in test [5] were 15.8 µM (active), more than 46 µM and more than 46 µM, respectively. Moreover, the Potency entry in [6], in [7], in test [18] and in [19] was “inactive” in each case.

On to `C=C/C(C)=C/[C@]1(C)SC(=O)C(C)=C1O`, for which the activity change, negative = inhibition in test [1] is -3.15% [at 38 µM]; in test [3], 11.1% [at 38 µM]. The Potency result in test [2], in test [7], in test [16], in test [11] and in [15] was “inactive” each time. In addition, in [17], the activity, negative = inhibition was -7.1% [at 38 µM]. Besides, in [4], the Potency is more than 46 µM. The result in test [8], in test [10], in [12], in test [13] and in test [14] was inactive.

Values taken from PubChem BioAssay (NCATS).
